Laboratory results reported in PubChem BioAssay (NCI).
This is part of a sample that, as a whole, favours compounds with a hit. Of some 83,000 tested, about 20% had one in any assay.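 Each cell line was grown in a 96-well plate and treated with one concentration of compound for 48 hours. Values below 10 were considered active.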 A number with no mark means an inactive call. Active and inactive are the calls of the source.

Key:
Test in all cases: NCI-60 one-dose screen, 48 h (100 = growth as untreated, 0 = no growth, -100 = all killed)
Conditions in all cases: 10 µM unless noted
[1] = system: DU-145 prostate
[2] = system: K-562 leukemia
[3] = system: MALME-3M melanoma
[4] = system: MDA-MB-231 breast
[5] = system: RXF 393 renal
[6] = system: SF-268 CNS
[7] = system: SF-295 CNS
[8] = system: SF-539 CNS
[9] = system: UACC-257 melanoma
[10] = system: M14 melanoma
[11] = system: HCT-15 colon
[12] = system: HT29 colon
[13] = system: SNB-75 CNS
[14] = system: SNB-19 CNS
[15] = system: U251 CNS
[16] = system: PC-3 prostate
[17] = system: SK-MEL-5 melanoma
[18] = system: UACC-62 melanoma
[19] = system: LOX IMVI melanoma
[20] = system: SK-MEL-28 melanoma

| SMILES | growth [1] | growth [2] | growth [3] | growth [4] | growth [5] | growth [6] | growth [7] | growth [8] | growth [9] | growth [10] | growth [11] | growth [12] | growth [13] | growth [14] | growth [15] | growth [16] | growth [17] | growth [18] | growth [19] | growth [20] |
| --- | --- | --- | --- | --- | --- | --- | --- | --- | --- | --- | --- | --- | --- | --- | --- | --- | --- | --- | --- | --- |
| CC(C)C1=NOC(=O)C1=Cc1cn(-c2ccco2)nc1-c1ccccc1 | 94.6% | 62.1% | 104% | 92% | 80.6% | 90.5% | 99.2% | 99.9% | 106% | 85.6% | 77.8% | 86.3% | 80.8% | 89.8% | 75.6% | 78% | 95.3% | 87.6% | 39.3% | 99% |
| COc1ccc(-c2nc3ccccn3c2/C=C/C(=O)c2cc(OC)c(OC)c(OC)c2)cc1OC | 12.7% | 14.6% | 45.9% | 21.4% | 27.8% | 26.2% | 4.4% (active) | -25.1% (active) | 52.8% | 13.4% | 22.1% | 16.7% | 46.1% | 29.8% | 7.81% (active) | 26.1% | -86.7% (active) | 19.9% | 4.18% (active) | 29.1% |
| Nc1nc(SCc2cccc([N+](=O)[O-])c2)c2[nH]cnc2n1 | 104% | 92% | 107% | 103% | 73.6% | 90.2% | 93.6% | 103% | 104% | 100% | 95.1% | 98.4% | 89.5% | 91.7% | 95% | 92.3% | 98% | 91.3% | 77.9% | 106% |
| Cc1cccc(C[C@H](NC(=O)Nc2ccc(Cl)cc2F)C(=O)N[C@@H]2C(=O)N3C[C@H](O)C[C@H]3C(=O)N3CCN(C)C[C@H]3C(=O)N[C@@H](C)C(=O)N3C[C@H](C)C[C@H]3C(=O)O[C@H]2C)c1 | 36.3% | 24.4% | 42.9% | 22.4% | 81.7% | 30% | 19.7% | 53.8% | 22.6% | 63.5% | 105% | 36% | 18.8% | 22.5% | 23.5% | 19.6% | 40.7% | 28.3% | 40.9% | 42.4% |
| Oc1ccc(N=Nc2nccs2)c(O)c1 | 64% | 44% | 92.9% | 54.9% | 90% | 51.5% | 40.3% | 86.1% | 99.5% | 68% | 28.6% | 51.5% | 92.7% | 90.8% | 41.1% | 55.2% | 87.9% | 44.3% | 40% | 118% |
| C=C(C)[C@@H]1CC[C@]2(C(=O)NCCCN)CC[C@]3(C)[C@H](CC[C@@H]4[C@@]5(C)CC[C@H](O)C(C)(C)[C@@H]5CC[C@]43C)[C@@H]12 | -100% [100 µM] (active) | 1.1% [100 µM] (active) | -18.8% [100 µM] (active) | -47.8% [100 µM] (active) | -42.3% [100 µM] (active) | -16.9% [100 µM] (active) | -26.4% [100 µM] (active) | -36.2% [100 µM] (active) | -46.7% [100 µM] (active) | 5.07% [100 µM] (active) | -22.1% [100 µM] (active) | 3.9% [100 µM] (active) | -51.6% [100 µM] (active) | -29.5% [100 µM] (active) | -13.8% [100 µM] (active) | -53.8% [100 µM] (active) | -23.9% [100 µM] (active) | -22.6% [100 µM] (active) | 1.37% [100 µM] (active) | -31.4% [100 µM] (active) |
| CC(C)C1=NOC(=O)C1=Cc1cn(-c2ccccc2)nc1-c1cccc([N+](=O)[O-])c1 | 84.9% | 33.4% | 109% | 93.1% | 68.9% | 94.1% | 99.1% | 98.1% | 104% | 78.3% | 60.4% | 70.5% | 86.5% | 74.2% | 66.7% | 73% | 90% | 83.9% | 0.102% (active) | 93.4% |
| O=C(Nc1ccc(Oc2ccc(F)cc2)c(Cl)c1)c1cnccn1 | 79.5% | 21.1% | 70.1% | 58.7% | 72.3% | 72.2% | 72.9% | 67.1% | 79.8% | 92.4% | 47.7% | 23.7% | 47.7% | 63.7% | 38.2% | 76% | 49.5% | 50.3% | 51.5% | 76.9% |
